SMILES strings stand for the structures. Calls of active or inactive are those of the source.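 Rule for the calls, unless noted: active = RAM network inhibition above 8.4% in each of two replicates, 3 SD over the compound average; inconclusive = above 8.4% inhibition in only one replicate; inactive = 8.4% inhibition or less in each replicate.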

The first test can be described thus: inhibitors of the yeast RAM network, pilot screen, dse1pr::URA3 reporter, 5-FOA selection (AID 869;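 active = inhibition over a set limit, the all-compound mean plus 3 SD, in both replicate runs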;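 note: 0% = DMSO wells with no growth and 100% = 10 µM 1-NA-PP1 with full growth; RAM network block rescues cells from 5-FOA so hits raise OD615 growth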). The following applies: S. cerevisiae dse1pr::URA3 5-FOA growth, OD615, 2 d; at 10 µM; active compounds read high; strain carries analog-sensitive mutant Cbk1 kinase.
With `c1ccc(N2CCN(c3ncnc4c3oc3ccccc34)CC2)cc1`, the inhibition (commonly the change of the read-out against control, counted positive when it falls) is -0.03% (inactive).
Consider `CCOc1cccc(-c2nc(C(N)=O)c3[nH]c(=O)n(-c4cccc(Cl)c4)c3n2)c1O`, for which the inhibition was 0.85% (inactive).
With `COc1ccc(CC(=O)Nc2c3c(nn2C(C)(C)C)CS(=O)C3)cc1` (stereo not drawn), the inhibition is 1.24% (inactive).
In the case of `CC1=C(C(=O)OCc2ccccc2)C(c2ccco2)C2=C(CC(C)(C)CC2=O)N1` (stereo not drawn), the inhibition is 2.4% (inactive).
The same measure, in the same setting: the result for `COc1ccc(C(=O)O)cc1Nc1cc(C)nc2ncnn12` reads 0.015% (inactive).
Turning to `CCOCCCNC(=O)c1cn(CC(C)C)c(=O)c2cc(OC)c(OC)cc12`, the inhibition is 0.375% (inactive).
Consider `COc1ccccc1C(=O)N1CCN(c2cccc(Cl)c2)CC1`, for which the inhibition is 2.75% (inactive).
Still for that read-out and setting: next, `O=C(NCCn1cc(SCC(=O)N2CCOCC2)c2ccccc21)c1ccccc1`: -0.225% (inactive).
Turning to `Cc1cc2cc(CNC(=O)c3ccc(Br)o3)ccc2[nH]1`, the inhibition is 3.64% (inactive).
With `COc1cccc(NC(=O)CN2C(=O)COc3ccc(Cl)cc32)c1`, the inhibition is 0.405% (inactive).
Still for that read-out and setting: next, `c1csc(Cc2nc(-c3ccc(-n4cccc4)cc3)no2)c1`: 3.12% (inactive); `O=C1C2C3c4ccccc4C(c4ccccc43)C2C(=O)N1Cc1ccco1` (stereo not drawn): 0% (inactive).
On to `COc1cccc(C2CC(=O)N3CN(c4cccc(Cl)c4C)CSC3=C2C#N)c1OC` (stereo not drawn), for which the inhibition was 3.38% (inactive).
The same measure, in the same setting: the result for `O=C(OCC(=O)c1cccs1)c1ccc(NC(=O)c2ccco2)cc1` reads 0.87% (inactive).
In the case of `O=C(Nc1ccc(N2CCN(C(=O)c3ccccc3)CC2)c(Cl)c1)c1ccco1`, the inhibition is 3.31% (inactive).
As for `Cc1ccc(S(=O)(=O)NCc2ccco2)cc1C`, the inhibition was 0.075% (inactive).
On the same count and under the same terms, the result for `CCOC(=O)Cn1c(CN2CCc3ccccc3C2)nc2c1c(=O)n(C)c(=O)n2C` reads -0.39% (inactive); that for `CCc1ccc(C2CC(=O)NC(SCC(=O)OC(C)C)=C2C#N)cc1` (stereo not drawn), 1.15% (inactive); that for `CCNCCNC(=O)c1c(O)c2cccc3c2n(c1=O)CCC3`, 0.7% (inactive).
Same read-out and setting: the result for `CCN(C(=O)c1sc(N)c(C#N)c1C)C1CCCCC1` reads 1.5% (inactive); that for `COC(=O)C1C(O)=C(C=NCC(C)N=CC2=C(O)C(C(=O)OC)C(C)(C)CC2=O)C(=O)CC1(C)C` (stereo not drawn), 2.5% (inactive); that for `CCCCNC(=O)CS(=O)Cc1nc(-c2cccc(Cl)c2)oc1C` (stereo not drawn), 0.705% (inactive).
With `CCn1c(SCC(=O)Nc2nnc(C)s2)nc2c(c1=O)SC(C)C2` (stereo not drawn), the inhibition was 2.4% (inactive).
Turning to `CC(=O)N1CCC2(CC1)C(C#N)=C(N)Oc1n[nH]c(C)c12`, the inhibition was 1.04% (inactive).
On to `O=C1c2ccccc2C(O)N1CCN1CCOCC1` (stereo not drawn), for which the inhibition is 2.64% (inactive).
As to `Cc1sc2nc(SCC(=O)N3CCOCC3)[nH]c(=O)c2c1C`, the inhibition is 1.8% (inactive).
`Cn1nnnc1SCc1nc2ccccc2[nH]1`: the inhibition was 0.215% (inactive).
Consider `CCOC(=O)c1cc2c(=O)n3ccccc3nc2n(CCCOC)c1=NC(=O)c1cccnc1`, for which the inhibition was 0.775% (inactive).
As to `COc1c(C)cccc1C(=O)Nc1cc(-c2nn3c(C)nnc3s2)ccc1C`, the inhibition was 2.07% (inactive).
As for `O=C1CC(C(=O)N2CCN(c3ccc(F)cc3)CC2)CN1CCc1ccccc1` (stereo not drawn), the inhibition is -0.23% (inactive).
Still for that read-out and setting: next, `CCOc1ccc(S(=O)(=O)N2CCN(S(=O)(=O)c3ccc(OCC)cc3)C(C)C2)cc1` (stereo not drawn): 1.27% (inactive).
Regarding `O=C(O)CC1C(=O)NCCN1CCCc1ccccc1` (stereo not drawn), the inhibition is 0.455% (inactive).
In the case of `O=C(NCC1CCCO1)C1CC(=O)N(c2ccc(F)c(Cl)c2)C1` (stereo not drawn), the inhibition was 1.5% (inactive).
In the case of `Cc1ccc(S(=O)(=O)N(C)Cc2nc(-c3ccc(Br)cc3)no2)cc1`, the inhibition is 2.72% (inactive).
Consider `CCCCN=C(C)C1=C(O)CSC1=O`, for which the inhibition was 2% (inactive).
Turning to `C=C(C)Cn1c(C2CC(=O)N(Cc3ccccc3)C2)nc2ccccc21` (stereo not drawn), the inhibition is 1.46% (inactive).
For `O=C(c1ccccc1)N1CCN(c2ccc(NCc3ccc4c(c3)OCO4)cc2)CC1`, the inhibition was 1.77% (inactive).
Take `Cc1csc2nc(CNS(=O)(=O)N(C)C)cn12`: the inhibition is 0.875% (inactive).
With `CCOC(=O)C1CCCCN1Cc1cc(Cl)ccc1O` (stereo not drawn), the inhibition is 0.74% (inactive).

The next test in a line: RAM signaling pathway blockade in yeast – S. cerevisiae, Pdr1DBD-CYC8 efflux-inhibited sensitized strain, primary screen (AID 1298).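 Note: 0% = DMSO untreated cells without growth and 100% = 10 µM 1-NA-PP1 full growth; higher means more yeast growth rescued from 5-FOA killing.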 Conditions: S. cerevisiae cbk1-as DSE1-URA3 strain, 5-FOA growth OD615, 2 d; at 50 µM; active compounds read high.
For `c1ccc(N2CCN(c3ncnc4c3oc3ccccc34)CC2)cc1`, the RAM network inhibition is 8.18% (inactive).
Turning to `CCOc1cccc(-c2nc(C(N)=O)c3[nH]c(=O)n(-c4cccc(Cl)c4)c3n2)c1O`, the RAM network inhibition was 2.67% (inactive).
The same measure, in the same setting: the result for `COc1ccc(CC(=O)Nc2c3c(nn2C(C)(C)C)CS(=O)C3)cc1` (stereo not drawn) reads 0.63% (inactive); that for `CC1=C(C(=O)OCc2ccccc2)C(c2ccco2)C2=C(CC(C)(C)CC2=O)N1` (stereo not drawn), 1.23% (inactive).
On the same count and under the same terms, next, `COc1ccc(C(=O)O)cc1Nc1cc(C)nc2ncnn12`: 0.94% (inactive); `CCOCCCNC(=O)c1cn(CC(C)C)c(=O)c2cc(OC)c(OC)cc12`: 4.93% (inactive); `COc1ccccc1C(=O)N1CCN(c2cccc(Cl)c2)CC1`: 2.22% (inactive).
Still for that read-out and setting: the result for `O=C(NCCn1cc(SCC(=O)N2CCOCC2)c2ccccc21)c1ccccc1` reads 0.78% (inactive); that for `Cc1cc2cc(CNC(=O)c3ccc(Br)o3)ccc2[nH]1`, 8.22% (inactive).
On to `COc1cccc(NC(=O)CN2C(=O)COc3ccc(Cl)cc32)c1`, for which the RAM network inhibition is 0.31% (inactive).
Consider `c1csc(Cc2nc(-c3ccc(-n4cccc4)cc3)no2)c1`, for which the RAM network inhibition is 1.65% (inactive).
For `O=C1C2C3c4ccccc4C(c4ccccc43)C2C(=O)N1Cc1ccco1` (stereo not drawn), the RAM network inhibition was 4.51% (inactive).
`COc1cccc(C2CC(=O)N3CN(c4cccc(Cl)c4C)CSC3=C2C#N)c1OC` (stereo not drawn): the RAM network inhibition was 7.39% (inactive).
Take `O=C(OCC(=O)c1cccs1)c1ccc(NC(=O)c2ccco2)cc1`: the RAM network inhibition is 0.26% (inactive).
Same read-out and setting: the result for `O=C(Nc1ccc(N2CCN(C(=O)c3ccccc3)CC2)c(Cl)c1)c1ccco1` reads 5.57% (inactive).
Consider `Cc1ccc(S(=O)(=O)NCc2ccco2)cc1C`, for which the RAM network inhibition was 2.42% (inactive).
As for `CCOC(=O)Cn1c(CN2CCc3ccccc3C2)nc2c1c(=O)n(C)c(=O)n2C`, the RAM network inhibition is 4.64% (inactive).
Turning to `CCc1ccc(C2CC(=O)NC(SCC(=O)OC(C)C)=C2C#N)cc1` (stereo not drawn), the RAM network inhibition is 2.6% (inactive).
Consider `CCNCCNC(=O)c1c(O)c2cccc3c2n(c1=O)CCC3`, for which the RAM network inhibition is 0.57% (inactive).
On to `CCN(C(=O)c1sc(N)c(C#N)c1C)C1CCCCC1`, for which the RAM network inhibition was 0.01% (inactive).
Regarding `COC(=O)C1C(O)=C(C=NCC(C)N=CC2=C(O)C(C(=O)OC)C(C)(C)CC2=O)C(=O)CC1(C)C` (stereo not drawn), the RAM network inhibition is 0.9% (inactive).
Take `CCCCNC(=O)CS(=O)Cc1nc(-c2cccc(Cl)c2)oc1C` (stereo not drawn): the RAM network inhibition is 6.02% (inactive).
In the case of `CCn1c(SCC(=O)Nc2nnc(C)s2)nc2c(c1=O)SC(C)C2` (stereo not drawn), the RAM network inhibition was 2.04% (inactive).
With `CC(=O)N1CCC2(CC1)C(C#N)=C(N)Oc1n[nH]c(C)c12`, the RAM network inhibition was 6.55% (inactive).
Regarding `O=C1c2ccccc2C(O)N1CCN1CCOCC1` (stereo not drawn), the RAM network inhibition is 1.95% (inactive).
On the same count and under the same terms, next, `Cc1sc2nc(SCC(=O)N3CCOCC3)[nH]c(=O)c2c1C`: 2.17% (inactive); `Cn1nnnc1SCc1nc2ccccc2[nH]1`: 3.43% (inactive).
Regarding `CCOC(=O)c1cc2c(=O)n3ccccc3nc2n(CCCOC)c1=NC(=O)c1cccnc1`, the RAM network inhibition was 3.03% (inactive).
On the same count and under the same terms, the result for `COc1c(C)cccc1C(=O)Nc1cc(-c2nn3c(C)nnc3s2)ccc1C` reads 7.01% (inactive); that for `O=C1CC(C(=O)N2CCN(c3ccc(F)cc3)CC2)CN1CCc1ccccc1` (stereo not drawn), 1.03% (inactive).
Regarding `CCOc1ccc(S(=O)(=O)N2CCN(S(=O)(=O)c3ccc(OCC)cc3)C(C)C2)cc1` (stereo not drawn), the RAM network inhibition was 6.32% (inactive).
As for `O=C(O)CC1C(=O)NCCN1CCCc1ccccc1` (stereo not drawn), the RAM network inhibition is -1.48% (inactive).
Take `O=C(NCC1CCCO1)C1CC(=O)N(c2ccc(F)c(Cl)c2)C1` (stereo not drawn): the RAM network inhibition was 5.33% (inactive).
For `Cc1ccc(S(=O)(=O)N(C)Cc2nc(-c3ccc(Br)cc3)no2)cc1`, the RAM network inhibition was 3.02% (inactive).
As to `CCCCN=C(C)C1=C(O)CSC1=O`, the RAM network inhibition was 3.8% (inactive).
`C=C(C)Cn1c(C2CC(=O)N(Cc3ccccc3)C2)nc2ccccc21` (stereo not drawn): the RAM network inhibition was 2.18% (inactive).
As for `O=C(c1ccccc1)N1CCN(c2ccc(NCc3ccc4c(c3)OCO4)cc2)CC1`, the RAM network inhibition is 6.1% (inactive).
Turning to `Cc1csc2nc(CNS(=O)(=O)N(C)C)cn12`, the RAM network inhibition was 0.05% (inactive).
The same measure, in the same setting: next, `CCOC(=O)C1CCCCN1Cc1cc(Cl)ccc1O` (stereo not drawn): 3.98% (inactive).

The record behind these values is PubChem BioAssay.
